For part of these data: Potency and affinity values are given separately.
What was measured:
Staphylococcus aureus = assay: Antibacterial activity against Staphylococcus aureus MRSA ATCC 43300 (CO-ADD:GP_020); MIC in CAMBH media using NBS plates, by Resazurin F(560/590); format: functional; settings: Concentration 20 uM, ASSAY_TEST Inhibition of Bacterial Growth, detection method Resazurin, Fluorescence (ex560/em590), MEDIA CAMHB, plate type 384well, CORNING #3640, time 18 hr
Acinetobacter baumannii = assay: Antibacterial activity against Acinetobacter baumannii ATCC 19606 (CO-ADD:GN_034); MIC in CAMBH media using NBS plates, by Resazurin F(560/590); format: functional; settings: Concentration 20 uM, ASSAY_TEST Inhibition of Bacterial Growth, detection method Resazurin, Fluorescence (ex560/em590), MEDIA CAMHB, plate type 384well, CORNING #3640, time 18 hr
Escherichia coli = assay: Antibacterial activity against Escherichia coli ATCC 25922 (CO-ADD:GN_001); MIC in CAMBH media using NBS plates, by Resazurin F(560/590); format: functional; settings: Concentration 20 uM, ASSAY_TEST Inhibition of Bacterial Growth, detection method Resazurin, Fluorescence (ex560/em590), MEDIA CAMHB, plate type 384well, CORNING #3640, time 18 hr
Klebsiella pneumoniae = settings: Concentration 20 uM; ASSAY_TEST Inhibition of Bacterial Growth; detection method Absorption (OD600); MEDIA CAMHB; plate type 384well; NBS; CORNING #3640; time 18 hr
Candida albicans = settings: 20 µM
Cryptococcus neoformans = settings: Concentration 20 uM; ASSAY_TEST Inhibition of Fungal Growth; detection method Resazurin; Absorption (OD600-OD570); plate type 384well; NBS; CORNING #3640

Compound	Inhibition (Staphylococcus aureus)	Inhibition (Acinetobacter baumannii)	Inhibition (Escherichia coli)	Inhibition (Klebsiella pneumoniae)	Inhibition (Candida albicans)	Inhibition (Cryptococcus neoformans)
Nc1nc(N)c(/N=N/c2ccc(S(N)(=O)=O)cc2)c(O)n1	11.8%	-8.6%	-8.26%	23.84%	0.97%	-15.08%
CC(C)c1cc(C(F)(F)F)nc(NNc2nc(C(C)C)cc(C(F)(F)F)n2)n1	18.88%	-11.48%	9.37%	26.13%	9.95%	-5.35%
O=C(CN1CCCC1)Nc1nc(-c2ccc(Cl)cc2)cs1	-2.74%	10.5%	-10.54%	13.35%	4.21%	-1.35%
COc1ccc(-c2cc3ccccc3[nH]2)cc1	28.13%	-0.84%	12.2%	0.29%	-0.93%	-13.44%
N#CCc1cnc2ccccc2n1	13.21%	-15.61%	3.75%	2.07%	-2.07%	-9.92%
Nn1c(Cc2ccccc2)nnc1Cc1ccccc1	7.31%	16.12%	-0.96%	11.84%	2.51%	-5.12%
COC(=O)CC1(C(=O)OC)Nc2cc(Cl)c(Cl)cc2S(=O)(=O)N1O (stereo not given)	8.27%	11.98%	7.08%	10.44%	3.58%	3.59%
CC1(C)SC(C)(C)N(C=O)C1C(=O)O (stereo not given)	-0.19%	-4.51%	4.94%	4.48%	1.14%	-3.91%
[O-]/[N+](=C\c1ccccc1)CC1(O)CCCCC1	12.91%	10.28%	21.78%	2.39%	5.54%	9.39%
Clc1nc(Cl)nc(-c2cn(-c3ccccc3)c3ccccc23)n1	19.15%	12.32%	3.43%	3.41%	-0.1%	5.66%
Cc1cc(C)n2c(C)nnc2c1	-1.68%	-10.08%	5.69%	10.38%	-0.15%	-3%
Oc1ccc(/N=N/c2ccccc2)c(O)c1/N=N/c1ccccc1	-22.17%	3.79%	-20.22%	-6.85%	8.07%	33.55%
N=C(N)NC(=S)Nc1ccc(Cl)cc1	29.08%	3.91%	19.57%	9.15%	20%	-7.26%
CCN(CC)CCNC(=O)C(Cl)=C1C(Cl)=C(Cl)C(Cl)=C1Cl	7.61%	6.92%	-4.74%	29.33%	1.86%	-2.01%
O=c1oc(-c2ccccc2)c(-c2ccccc2)c2ccccc12	13.22%	4.08%	7.81%	4.41%	1.88%	-4.28%
CN(C)S(=O)(=O)Nc1cccc(Br)c1	1.46%	-10.63%	3.48%	2.53%	4.88%	43.58%
O=C(Nc1ccccc1-c1ccccc1)C(=O)Nc1ccccc1-c1ccccc1	3.9%	-8.51%	-14.91%	2.5%	2.13%	4.35%
NC(=O)c1nnsc1-c1ccc(-c2snnc2C(N)=O)cc1	15.72%	9.25%	9.34%	2.92%	-1.56%	-13.62%
N#Cc1cnn2ccn(C3OC(CO)C(O)C3O)c12 (stereo not given)	2.98%	-3.63%	8.76%	13.94%	4.75%	-11.71%
CC(C)(c1cc(Cl)c(O)c(CN2CCOCC2)c1)c1cc(Cl)c(O)c(CN2CCOCC2)c1	-6.13%	0.12%	12.95%	0.6%	-1.62%	-0.13%
COc1ccc(C(=O)O)nc1C	-3.26%	-9.48%	11.67%	7.05%	-1.1%	-14%
Cc1ccc(NC(=O)N2CCCCC2)cc1NC(=O)N1CCCCC1	-1.56%	7.43%	3.01%	16.93%	3.17%	1.83%
COc1ccc2c(c1)c1ccc3c(c1n2C)C(=O)C=CC3=O	-28.89%	3.5%	-18.56%	4.14%	7%	0.4%
CCSc1ncc(CO)c(N)n1	4.68%	-13.15%	2.64%	10.1%	0.06%	1.67%
COc1cc2c(O)cc(C(=O)O)c(-c3cc(OC)c(OC)c(OC)c3)c2cc1OC	5.82%	-7.99%	8.13%	8.82%	-0.33%	-9.59%

— ChEMBL document CHEMBL4296182, “CO-ADD screening of NIH NCI Diversity Set V”
